Over roughly 13,000 compounds, “IFI” has its median near 4; the highest 2% begin near 17. What follows is part of a selection rich in the highest values, with near analogues and random picks from the rest.

The experiment in a line: GSK_TCMDC: Inhibition Frequency Index (IFI). The number of non-kinase HTS assays where a compound showed > 50 % inhibition, expressed as a percentage of the number of such assays in which the compound was tested. It counts as functional.
`Cc1[nH]c(C)c(-c2ccc(-c3ccc(Cl)cc3)cc2)c(=O)c1Cl`: the IFI came to 0.76%.
The figure for `COc1ccc(CNCc2ccc(-c3cccc(-c4nc5cc(C(F)(F)F)ccc5[nH]4)c3)cc2)cc1` is 14.3%; for `CCCCc1cc(O)c2c(c1)OC(C)(C)C=C2C1=CCN(Cc2ccccc2)CC1` it is 1.43%; for `Oc1ccc2nc(NCCCc3ccccc3)nc(NCCCc3ccccc3)c2c1` it is 10.9%.
The figure for `COc1ccc(C(=O)Nc2ccc(Cl)cc2C(=O)Nc2ccncc2)cc1` is 1.35%; for `COc1ccc(NC(=O)Nc2ccc(C)c(-c3ccc(C(=O)NCCN4CCCC4)cc3)c2)cc1` it is 0%.
Compound `COc1cccc(NC(=O)Nc2ccc(-c3oc(C(=O)NCC(c4ccccc4)N(C)C)cc3-c3ccncc3)cc2)c1` (stereo not given) gave an IFI of 6.85%.
The figure for `COc1cccc(NC(=O)c2cc(Br)cc(N3CCN(c4ccncc4)CC3)c2)c1` is 12.5%; for `COc1ccc(NC(=O)Nc2ccc(C)c(-c3ccc(C(=O)Nc4ccncc4)cc3)c2)cc1` it is 25.4%; for `COc1cccc(NC(=O)Nc2ccc(C)c(-c3ccc(C(=O)Nc4ccncc4)cc3)c2)c1` it is 26.8%.
With `CN1CCN(c2ccc(Nc3c(C(N)=O)cnc4cc(-c5ccoc5)ccc34)cc2)CC1`, the IFI is 4.73%.
The compound `OC1=C2C(=Nc3ccccc3SC2c2cccs2)c2ccccc21` (stereo not given) had an IFI of 3.5%.
The figure for `COc1ccccc1-c1ccc(C(=O)NCC2CCCN(Cc3cccc(C(F)(F)F)c3)C2)s1` (stereo not given) is 3.7%; for `Nc1nc(N)c2c(ccc3c2ccn3Cc2ccc3c(c2)OCO3)n1` it is 6.67%; for `Fc1ccccc1C=NNc1ccnc2cc(Cl)ccc12` it is 1.48%.
The figure for `CC(C)c1ccc(C=CC(=O)N2CCC(CCN3CCC(c4c[nH]c5ccccc45)CC3)CC2)cc1` is 7.19%; for `N#Cc1cccc(Nc2nccc(NCC(O)c3ccc(C(F)(F)F)cc3)n2)c1` (stereo not given) it is 20.4%; for `OC(CNc1ccnc(Nc2cccc(Cl)c2)n1)c1ccc(C(F)(F)F)cc1` (stereo not given) it is 11%.
The figure for `Cc1ccccc1C(O)CNc1ccnc(Nc2cccc(C#N)c2)n1` (stereo not given) is 7.69%.
In turn, `OC(CNc1ccnc(Nc2cccc(Cl)c2)n1)c1ccccc1C(F)(F)F` (stereo not given) returned an IFI of 20.4%.
The figure for `OC(CNc1ccnc(Nc2ccc(Cl)cc2)n1)c1ccccc1C(F)(F)F` (stereo not given) is 14.4%; for `N#Cc1cccc(Nc2nccc(NCC(O)c3cccc(C(F)(F)F)c3)n2)c1` (stereo not given) it is 10.4%; for `OC(CNc1ccnc(Nc2cccc(Cl)c2)n1)c1cccc(C(F)(F)F)c1` (stereo not given) it is 13.3%.
`OC(CNc1ccnc(Nc2ccccc2)n1)c1ccc(C(F)(F)F)cc1` (stereo not given) registered an IFI of 8.08%.
`N#Cc1cccc(Nc2nccc(NCC(O)c3ccccc3C(F)(F)F)n2)c1` (stereo not given) came in with an IFI of 19.2%.
On to `CNCCNCc1cccc(-c2ccc(-c3nc4cc(C(F)(F)F)ccc4[nH]3)s2)c1`, for which the IFI is 8%.
In the case of `O=C(Nc1ccc(-c2cccc(-c3nc4cc(C(F)(F)F)ccc4[nH]3)c2)cc1)c1ccoc1`, the IFI worked out at 7.08%.
The figure for `O=C(Nc1ccccc1Cc1ccccc1)c1ccccc1C(F)(F)F` is 0.78%.
`COc1cc(NC(=O)Nc2ccc(Br)cc2C(=O)Nc2ccc(Br)cc2)cc(OC)c1OC` yielded an IFI of 1.55%.
Compound `CN(C)CCN(C)Cc1ccc(-c2ccc3c(Nc4ccc(F)cc4Cl)ccnc3c2)o1` registered an IFI of 9.86%.
Compound `COc1ccc(S(=O)(=O)NCC2CCCN(CCCCCNC(=O)/C=C/c3ccc(Cl)c(Cl)c3)C2)cc1` (stereo not given) had an IFI of 9.22%.
The figure for `CN1CCN(CCc2ccc3nc(-c4csc(Cc5cc(Cl)ccc5OCc5ccccc5)n4)[nH]c3c2)CC1` is 10.2%; for `C#CCNCc1ccc(-c2ccc(-c3nc4cc(C(F)(F)F)ccc4[nH]3)s2)cc1` it is 8.82%; for `Nc1ccc2[nH]cc(C3CCN(CCC4CCN(C(=O)/C=C/c5ccc(Cl)c(Cl)c5)CC4)CC3)c2n1` it is 8.76%.
The figure for `O=C1CCCN1CCCNCc1ccc(-c2ccc(-c3nc4cc(C(F)(F)F)ccc4[nH]3)s2)cc1` is 6.67%; for `COc1cc2s/c(=N\C(=O)c3cccc([N+](=O)[O-])c3)n(C)c2cc1OC` it is 1.72%.
The figure for `O=C(NC(Nc1ccc([N+](=O)[O-])cc1)C(Cl)(Cl)Cl)c1cccc(Cl)c1` (stereo not given) is 13.9%.
In the case of `CC(C)(C(=O)Nc1ccc(N2CCC3(CCCN(CC4CC4)C3)CC2)c(Cl)c1)c1cccc(C(F)(F)F)c1`, the IFI was 6.67%.
Take `CCCCCCN1CCCN(Cc2ccc(C(=O)Nc3ccc(Cl)cc3)cc2)CC1`: the IFI came out at 15.2%.
The compound `CCCCCC(NCCCC)c1ccc(OCCOc2ccc(C(CCCCC)NCCCC)cc2)cc1` (stereo not given) yielded an IFI of 16.3%.
The figure for `Fc1ccc2[nH]c(-c3cccc(-c4cccc(CN5CCN(c6ccncc6)CC5)c4)c3)nc2c1` is 13.6%; for `Cc1cccc2nc(-c3ccc(-c4ccc(NC(=O)Nc5ccsc5)cc4)cc3)[nH]c12` it is 8%; for `Nc1nccc2ccc(-c3ccc(OCc4ccccc4)cc3)cc12` it is 19.1%.
With `COc1ccc(-c2cccc(NC(=O)c3cccc(C#N)c3)c2)cc1CN1CCC(O)CC1`, the IFI was 0%.
The figure for `COc1ccc(CC2(c3ccc(F)cc3)N=C(N)N(CCCc3ccc4c(c3)OCO4)C2=O)cc1` (stereo not given) is 6.45%; for `Cc1ccc(NC(=O)c2cccc(C#N)c2)cc1-c1ccc(C(=O)Nc2ccncc2)cc1` it is 24.6%; for `COc1ccc(CNCCCCCCNCc2ccc(OC)c3ccccc23)c2ccccc12` it is 8.21%.
The figure for `COc1ccc2nccc([C@@H](O)CN3CCC(NCCOc4ccc(F)cc4F)CC3)c2c1` is 1.59%; for `CCCCCCC(N)c1ccc(OCCCOc2ccc(C(N)CCCCCC)cc2)cc1` (stereo not given) it is 24.5%; for `COc1ccc(CC2(c3ccc(F)cc3)N=C(N)N(CCCc3ccccc3)C2=O)cc1` (stereo not given) it is 16.7%.
As for `CCCCN(C(=O)c1ccccc1C)c1nnc(-c2ccccc2C)s1`, the IFI stood at 2.56%.
The figure for `COc1cc2nc(N3CCC(CNCc4ccc(-c5ccc(C(F)(F)F)cc5)cc4)CC3)nc(N)c2cc1OC` is 17.1%.
The figure for `Cc1ccc2c(=NN=Cc3cccc(Cl)c3)cc(C)[nH]c2c1` is 10.1%; for `COc1ccc(NC(=O)CCNc2cc(C)nc(NCCc3ccc(F)cc3)n2)cc1` it is 4.88%.
The figure for `O=C(Nc1ccc([N+](=O)[O-])cc1Cl)c1cc2ccccc2cc1O` is 12.8%.
For the compound `CC(C)c1cn2c3c(cc(C(=O)N[C@@H](Cc4ccccc4)[C@H](O)CNC4CCCCC4)cc13)N(C)S(=O)(=O)CC2`, the IFI is 2.94%.
The figure for `O=C(Nc1ccc(C(F)(F)F)cc1)N[C@H]1CCN(CCCCCNC(=O)C2CC2c2ccc(Cl)c(Cl)c2)C1` (stereo not given in full) is 16.8%.
As to `O=C(/C=C/c1ccc(Cl)c(Cl)c1)NCCCCCCN1CCCN(C(=O)Nc2cccc(C(F)(F)F)c2)CC1`, the IFI was 8.26%.
For the compound `Cc1ccc(NC(=O)Nc2cccc(Cl)c2)cc1-c1ccc(C(=O)Nc2ccncc2)cc1`, the IFI was 25.4%.
For the compound `CN1CCC(C(=O)Nc2cccc(-c3cccc(-c4nc5cc(F)ccc5[nH]4)c3)c2)CC1`, the IFI worked out at 4.24%.
The figure for `O=C(Nc1ccc(C(F)(F)F)cc1)c1ccc(S(=O)(=O)NC2CCN(CC3CCCCC3)CC2)cc1` is 2.41%.
The figure for `O=C(Nc1ccc(Cl)c(Cl)c1)Nc1ccccc1N1CCNCC1` is 15%.
`CC(Cc1ccc(OCCCCOc2ccccc2)cc1)NCCc1ccc(Oc2ccccc2)cc1` (stereo not given): the IFI turned out to be 18.2%.
Take `O=C(/C=C/c1ccc(Cl)c(Cl)c1)NCCCCCN1CCC(c2c[nH]c3c(-c4ccccc4)cccc23)CC1`: the IFI was 8.09%.
Compound `CC(C)(C(=O)Nc1ccc(C2CCC(NCC3CC3)CC2)c(Cl)c1)c1cccc(OC(F)F)c1` (stereo not given) yielded an IFI of 23.4%.
The figure for `Cc1ccc(F)cc1-c1cc(N2CCCN(C(=O)c3ccc(Br)o3)CC2)ncn1` is 0%; for `CN1CCCC(CN2CCN(Cc3cccc(-c4cccc(-c5nc6ccccc6[nH]5)c4)c3)CC2)C1` (stereo not given) it is 7.04%; for `CC(C)COc1ccc(Cl)cc1Cc1ccc(-c2nc3c(F)cccc3[nH]2)o1` it is 15.5%.
The figure for `CCNC(=O)Nc1ccc(N(C)c2ccnc(NC3CC3)n2)cc1` is 2.97%; for `CCCCC(CC)CN1C(=O)C(c2ccccc2)(c2ccccc2)N=C1N` (stereo not given) it is 16.3%.
In turn, `Clc1ccc(CNCCCCCCNCc2ccc(Cl)cc2)cc1` gave an IFI of 11.3%.
Compound `Fc1cccc(C=NN=c2cc[nH]c3ccc(C(F)(F)F)cc23)c1` returned an IFI of 0%.
`O=C(Nc1ccc(-c2oc(C(=O)NCCc3cccc(Cl)c3)cc2-c2ccncc2)cc1)Nc1cccc(Cl)c1` yielded an IFI of 2.78%.
For `CCN(CC)C(C)(C)CN(Cc1ccc(-c2ccc(C(F)(F)F)cc2)cc1)C(=O)Cn1c(CCc2cccc(F)c2F)nc(=O)c2ccccc21`, the IFI came to 6.94%.
The figure for `O=c1sn(-c2csc3ccccc23)c2ccccc12` is 18.5%; for `COc1ccc(CCNCCCCCCNCCc2ccc(OC)c(OC)c2Cl)c(Cl)c1OC` it is 2.94%.
The figure for `Cc1ccc(CNC(=O)[C@H](Cc2ccccc2)Nc2cc(C)nc(NCc3ccccc3C)n2)cc1` is 4.88%; for `O=C(/C=C/c1ccc(Cl)c(Cl)c1)NCCCCCN1CCCN(C(=O)Nc2cccc(C(F)(F)F)c2)CC1` it is 8.61%; for `N=C(NCc1ccc(O)cc1)Nc1nc(-c2ccc(OCCCn3ccnc3)cc2)cs1` it is 6.47%.
The figure for `COc1ccc(CC2(c3ccc(F)cc3)N=C(N)N(CCCc3ccc(F)c(F)c3)C2=O)cc1` (stereo not given) is 20%; for `COc1ccc2c(NN=Cc3ccc(N(C)C)cc3)ccnc2c1` it is 5.8%.
`Cc1ccc(NC(=O)Nc2ccc(Cl)cc2)cc1-c1cccc(C(=O)Nc2ccc(F)cc2)c1` returned an IFI of 15.9%.
The compound `CNC(=O)c1cnc(Nc2ccc(N3CCN(C)CC3)cc2)nc1Nc1cccc(OC)c1` gave an IFI of 4.48%.
The figure for `O=C(/C=C/c1ccc(Cl)c(Cl)c1)N1CCN(C(=O)Nc2ccc(C(F)(F)F)cc2)CC1` is 22.1%; for `Cc1cc(F)ccc1Nc1nc(N(C)c2ccccc2)c2cc(OCCCN(C)C)ccc2n1` it is 10.8%; for `CCCNCc1ccc(-c2ccc(CN(CCOC)C(=O)c3cnc(C)cn3)cc2)nc1` it is 0%.
With `CC(C)COc1ccc(Cl)cc1Cc1ccc(-c2nc3cc(CCN(C)C)ccc3[nH]2)o1`, the IFI amounted to 16%.
Consider `Nc1nccc2ccc(-c3cccc(OCc4ccccc4)c3)cc12`, for which the IFI came out at 19.8%.
The figure for `CC(C)(C)N1CCC(N(Cc2ccc(-c3ccc(C(F)(F)F)cc3)cc2)C(=O)Cn2c(CCc3cccc(F)c3F)nc(=O)c3cccnc32)CC1` is 16.7%; for `COc1ccc(-c2cccc(NC(=O)c3cccc(Cl)c3)c2)cc1CN1CCNCC1` it is 6.93%.
For the compound `Cc1[nH]c(C)c(-c2ccc(OCc3cccc(C(F)(F)F)c3)nc2)c(=O)c1Br`, the IFI came to 13.8%.
For the compound `CCCCC(NCC)c1ccc(OCCOc2ccc(C(CCCC)NCC)cc2)cc1` (stereo not given), the IFI stood at 8.82%.
`Oc1c(C(Nc2ccccn2)c2ccco2)cc(Cl)c2cccnc12` (stereo not given) yielded an IFI of 22.6%.
`CC(C)COc1ccc(Cl)cc1Cc1ccc(-c2nc3cnc4ccccc4c3[nH]2)o1` came in with an IFI of 7.23%.
The figure for `Cc1ccc(Nc2nccc(NCC(O)c3cccc(F)c3)n2)cc1` (stereo not given) is 9.71%.

(Values after ChEMBL document CHEMBL1157539, “Thousands of chemical starting points for antimalarial lead identification” (Nature, 2010).)
